Test results reported in PubChem BioAssay AID1159580 (chemical genetic matrix, 2015).
“And” between values parts separate entries of the source, which are not always exact repeats. Equal values may be shown once. Hit rate of the full screen: of about 5,500 compounds, about 2,000 (36%) were called active. Another 18% or so got no clear call; they are omitted. Cut-off read from the data, not from the text of the source: active = normalized growth mostly below about 0.91 (no sharp cut-off); inconclusive = no clear call, values can overlap the other calls; inactive = mostly above about 0.92. This is one part of the list.

Experiment: chemical genetic growth profiling, strain panel (AID 1159580);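 note: tested at 20 µM; growth read once vehicle control cultures reached saturation at 30 °C; 1 = growth at the plate median or of vehicle wells; lower values mean less growth of the strain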
Settings: S. cerevisiae deletion strains, growth OD

Measured: normalized growth

O=c1c(O)c(-c2ccccc2)oc2cc(O)ccc12
0.434 (active) and 1.07 (inactive): locus YHR030C, strain SLT2, stronger effect = lower value
active: locus YAL021C, strain ccr4, stronger effect = lower value 0.572 | locus YAL026C, strain drs2, stronger effect = lower value 0.486 | locus YAL030W, strain snc1, stronger effect = lower value 0.66 | locus YBL061C, strain skt5, stronger effect = lower value 0.685 | locus YBR009C, strain hhf1, stronger effect = lower value 0.597 | locus YBR023C, strain chs3, stronger effect = lower value 0.518 | locus YBR171W, strain sec66, stronger effect = lower value 0.825 | locus YBR229C, strain ROT2, stronger effect = lower value 0.873 | locus YBR231C, strain swc5, stronger effect = lower value 0.572 | locus YBR279W, strain paf1, stronger effect = lower value 0.641 | locus YCL011C, strain gbp2, stronger effect = lower value 0.583 | locus YCL016C, strain dcc1, stronger effect = lower value 0.711 | locus YCL029C, strain bik1, stronger effect = lower value 0.779 | locus YCL061C, strain MRC1, stronger effect = lower value 0.799 | locus YCL069W, strain vba3, stronger effect = lower value 0.864 | locus YDL035C, strain GPR1, stronger effect = lower value 0.432 | locus YDL040C, strain nat1, stronger effect = lower value 0.847 | locus YDL074C, strain BRE1, stronger effect = lower value 0.455 | locus YDL101C, strain DUN1, stronger effect = lower value 0.697 | locus YDL192W, strain arf1, stronger effect = lower value 0.664 | locus YDR001C, strain nth1, stronger effect = lower value 0.887 | locus YDR069C, strain doa4, stronger effect = lower value 0.413 | locus YDR101C, strain arx1, stronger effect = lower value 0.903 | locus YDR137W, strain rgp1, stronger effect = lower value 0.38 | locus YDR150W, strain NUM1, stronger effect = lower value 0.707 | locus YDR162C, strain NBP2, stronger effect = lower value 0.121 | locus YDR297W, strain sur2, stronger effect = lower value 0.77 | locus YDR318W, strain mcm21, stronger effect = lower value 0.708 | locus YDR334W, strain swr1, stronger effect = lower value 0.704 | locus YDR335W, strain msn5, stronger effect = lower value 0.757 | locus YDR388W, stronger effect = lower value 0.759 | locus YDR392W, strain spt3, stronger effect = lower value 0.369 | locus YDR502C, strain sam2, stronger effect = lower value 0.751 | locus YEL003W, strain gim4, stronger effect = lower value 0.754 | locus YEL037C, strain rad23, stronger effect = lower value 0.794 | locus YEL061C, strain CIN8, stronger effect = lower value 0.705 | locus YER015W, strain faa2, stronger effect = lower value 0.454 | locus YER016W, strain bim1, stronger effect = lower value 0.766 | locus YER111C, strain swi4, stronger effect = lower value 0.873 | locus YER155C, strain BEM2 (second series), stronger effect = lower value 0.81 | locus YER155C, strain BEM2, stronger effect = lower value 0.627 | locus YER167W, strain BCK2, stronger effect = lower value 0.676 | locus YFR010W, strain ubp6, stronger effect = lower value 0.62 | locus YGL086W, strain mad1, stronger effect = lower value 0.699 | locus YGL167C, strain pmr1, stronger effect = lower value 0.882 | locus YGL173C, strain kem1, stronger effect = lower value 0.382 | locus YGL240W, strain doc1, stronger effect = lower value 0.675 | locus YGL248W, strain PDE1, stronger effect = lower value 0.506 | locus YGL253W, strain hxk2, stronger effect = lower value 0.508 | locus YGR078C, strain PAC10, stronger effect = lower value 0.586 | locus YGR135W, strain pre9, stronger effect = lower value 0.675 | locus YGR252W, strain gcn5, stronger effect = lower value 0.701 | locus YHR013C, strain ard1, stronger effect = lower value 0.439 | locus YHR027C, strain rpn1, stronger effect = lower value 0.339 | locus YHR079C, strain IRE1 (second series), stronger effect = lower value 0.913 | locus YHR094C, strain hxt1, stronger effect = lower value 0.903 | locus YHR129C, strain ARP1, stronger effect = lower value 0.564 | locus YHR142W, strain chs7, stronger effect = lower value 0.474 | locus YHR200W, strain rpn10, stronger effect = lower value 0.825 | locus YIL066C, strain RNR3, stronger effect = lower value 0.663 | locus YIL073C, strain SPO22, stronger effect = lower value 0.326 | locus YIR030C, strain dcg1, stronger effect = lower value 0.858 | locus YJL092W, strain hpr5, stronger effect = lower value 0.79 | locus YJL095W, strain BCK1 (second series), stronger effect = lower value 0.337 | locus YJL115W, strain asf1, stronger effect = lower value 0.9 | locus YJL129C, strain trk1, stronger effect = lower value 0.809 | locus YJL134W, strain LCB3, stronger effect = lower value 0.844 | locus YJL154C, strain vps35, stronger effect = lower value 0.885 | locus YJL164C, strain tpk1, stronger effect = lower value 0.432 | locus YJL166W, strain qcr8, stronger effect = lower value 0.471 | locus YJL168C, strain set2, stronger effect = lower value 0.902 | locus YJL187C, strain SWE1 (second series), stronger effect = lower value 0.5 | locus YJL187C, strain SWE1, stronger effect = lower value 0.653 | locus YJR043C, strain POL32, stronger effect = lower value 0.387 | locus YJR075W, strain HOC1, stronger effect = lower value 0.571
inactive: locus YBR021W, strain FUR4, stronger effect = lower value 1.05 | locus YCR088W, strain abp1, stronger effect = lower value 0.937 | locus YDL005C, strain med2, stronger effect = lower value 0.941 | locus YDL185W, strain tfp1, stronger effect = lower value 0.928 | locus YDR159W, strain sac3, stronger effect = lower value 0.886 | locus YDR195W, strain ref2 1.07 | locus YEL061C, strain CIN8 (second series), stronger effect = lower value 0.915 | locus YER110C, stronger effect = lower value 0.92 | locus YGL078C, strain dbp3, stronger effect = lower value 0.948 | locus YGL227W, strain vid30, stronger effect = lower value 0.931 | locus YHR079C, strain IRE1, stronger effect = lower value 1.07 | locus YIL125W, strain kgd1, stronger effect = lower value 0.951 | locus YJR066W, strain TOR1, stronger effect = lower value 0.982
0.208 (active) and 1.01 (inactive): locus YJL095W, strain BCK1, stronger effect = lower value
